Measurements as given in PubChem BioAssay (Tox21).
Results filed as inconclusive are left out. Activity calls are given as the source filed them. Unless noted, calls come from the whole dose curve.

Key:
[1] = qHTS assay to identify small molecule agonists of the sonic hedgehog signaling (Shh) pathway (AID 1259368);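 note: NIH/3T3-derived 3T3Gli1-Luc cells carrying a stable Gli1-driven firefly luciferase reporter; series mostly up to about 92 µM; nearly all actives have a fitted effect of over 15% in size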
Method in brief: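 3T3Gli1-Luc (NIH/3T3 clone, stable Gli1-Luc); 4 hr pre-incubation, then cpd in DMSO 24 hr, 37 C/5% CO2; luciferase reagent 30 min RT; luminescence.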

[2] = qHTS assay to identify small molecule antagonists of the sonic hedgehog signaling (Shh) pathway (AID 1259369); note: nearly all actives have a fitted effect of over 45% in size; note: potency is the fitted concentration of half-maximal effect
Method in brief: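 3T3Gli1-Luc, conditioned-medium-stimulated, 24hr cpd, 37C/5% CO2; Gli1-driven firefly Luc luminescence after 30min RT with luciferase reagent. Cells plated 4hr before cpd.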

[3] = target: Estrogen receptor beta (Homo sapiens) (UniProt Q92731); assay: qHTS assay to identify small molecule agonists of the estrogen receptor beta (ER-beta) signaling pathway (AID 1259377; active = well fitted activation curve with a large enough effect in the signal ratio in the repeat runs, not every such curve was filed as active; the % refers to the signal ratio)
Estrogen receptor beta (Homo sapiens), sequence (Q92731 whole entry, looked up): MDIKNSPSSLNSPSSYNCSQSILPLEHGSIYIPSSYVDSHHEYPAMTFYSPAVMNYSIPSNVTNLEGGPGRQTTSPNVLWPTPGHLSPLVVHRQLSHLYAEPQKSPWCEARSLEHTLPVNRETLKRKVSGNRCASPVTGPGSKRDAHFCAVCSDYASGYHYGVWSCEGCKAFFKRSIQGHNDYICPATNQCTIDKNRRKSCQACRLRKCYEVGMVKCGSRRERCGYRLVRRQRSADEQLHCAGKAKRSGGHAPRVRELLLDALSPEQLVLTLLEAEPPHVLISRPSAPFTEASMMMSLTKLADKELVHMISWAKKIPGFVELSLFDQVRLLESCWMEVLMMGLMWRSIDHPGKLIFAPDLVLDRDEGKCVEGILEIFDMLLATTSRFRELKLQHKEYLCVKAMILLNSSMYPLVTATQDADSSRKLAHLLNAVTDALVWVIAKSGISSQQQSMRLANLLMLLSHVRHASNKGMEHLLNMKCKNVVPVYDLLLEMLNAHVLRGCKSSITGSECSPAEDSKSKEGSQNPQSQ
Method in brief: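 In HEK293T cells bearing a UAS-beta-lactamase reporter under ER-beta control, DMSO-delivered compounds were incubated for 16 hr at 37C. Activity was detected as fluorescence 2 hours after LiveBLAzer B/G FRET substrate addition.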

[4] = qHTS assay to identify small molecule agonists of the androgen receptor (AR) signaling pathway in the presence of an antagonist - cell viability counter screen (AID 1259379; active = well fitted curve in the direction sought with a large enough effect in the repeat runs; an effect the other way counts as inactive or inconclusive;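 note: MDA-kb2 human breast cancer cells carrying an MMTV luciferase reporter; series mostly up to about 92 µM; nearly all actives have a fitted effect of over 25% in size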)
Method in brief: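 Cells: MDA-kb2 (MMTV-luc, AR and GR elements), 3,000/well, 5 hr settle. Added: nilutamide 3.0uM final, then compounds (15 conc.). Incubation: 16 hr, 37C, no CO2. Read-out: CellTiter-Fluor, 1 hr, fluorescence.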

[5] = qHTS assay to identify small molecule agonists of the estrogen receptor beta (ER-beta) signaling pathway - cell viability counter screen (AID 1259380; active = well fitted curve in the direction sought with a large enough effect in the repeat runs; an effect the other way counts as inactive or inconclusive; note: nearly all actives have a fitted effect of over 30% in size; note: potency is the fitted concentration of half-maximal effect)
Method in brief: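 HEK293T ER-beta-UAS-bla; 2% CS-FBS; 6 hr pre-plate, 16 hr cpd at 37C/5% CO2; LiveBLAzer read first, then CellTiter-Glo 30 min RT, luminescence.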

[6] = target: Androgen receptor (Homo sapiens) (UniProt P10275); assay: qHTS assay to identify small molecule agonists of the androgen receptor (AR) signaling pathway in the presence of an antagonist (AID 1259381); note: nearly all actives have a fitted effect of over 15% in size; note: potency is the fitted concentration of half-maximal effect
Androgen receptor (Homo sapiens), sequence (P10275 whole entry, looked up): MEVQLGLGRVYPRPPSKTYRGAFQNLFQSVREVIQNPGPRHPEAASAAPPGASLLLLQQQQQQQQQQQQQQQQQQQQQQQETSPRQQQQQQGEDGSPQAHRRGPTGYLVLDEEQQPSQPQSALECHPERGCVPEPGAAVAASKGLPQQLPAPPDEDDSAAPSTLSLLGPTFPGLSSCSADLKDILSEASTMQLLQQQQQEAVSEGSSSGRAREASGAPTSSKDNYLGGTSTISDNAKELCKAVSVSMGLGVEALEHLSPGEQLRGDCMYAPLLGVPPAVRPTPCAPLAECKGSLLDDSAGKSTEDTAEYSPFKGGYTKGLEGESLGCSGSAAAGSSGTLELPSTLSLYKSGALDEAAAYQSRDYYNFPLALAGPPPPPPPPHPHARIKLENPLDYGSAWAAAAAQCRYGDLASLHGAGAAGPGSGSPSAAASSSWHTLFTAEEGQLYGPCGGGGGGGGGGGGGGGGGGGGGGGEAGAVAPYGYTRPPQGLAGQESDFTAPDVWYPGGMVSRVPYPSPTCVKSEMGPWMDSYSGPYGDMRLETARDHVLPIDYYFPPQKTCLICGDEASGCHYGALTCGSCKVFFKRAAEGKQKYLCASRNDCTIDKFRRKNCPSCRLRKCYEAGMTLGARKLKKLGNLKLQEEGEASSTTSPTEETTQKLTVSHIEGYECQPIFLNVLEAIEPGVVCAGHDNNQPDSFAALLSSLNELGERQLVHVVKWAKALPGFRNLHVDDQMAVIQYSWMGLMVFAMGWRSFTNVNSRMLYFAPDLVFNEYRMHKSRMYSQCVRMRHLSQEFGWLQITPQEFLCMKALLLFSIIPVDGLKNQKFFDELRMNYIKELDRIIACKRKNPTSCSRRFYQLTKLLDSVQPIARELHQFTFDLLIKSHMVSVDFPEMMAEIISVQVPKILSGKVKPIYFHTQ
Method in brief: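 MDA-kb2 cells, 3,000/well, rested 5hr at 37C/0% CO2 → nilutamide 3.0uM final or buffer → compounds, 15 conc. → 16hr at 37C → ONE-Glo, 30min RT → luminescence.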

[7] = target: Estrogen receptor (Homo sapiens) (UniProt P03372); assay: qHTS assay to identify small molecule agonists of the estrogen receptor alpha (ER-alpha) signaling pathway in the presence of an antagonist (AID 1259383); note: top concentration of the series differs between compounds; nearly all actives have a fitted effect of over 15% in size
Estrogen receptor (Homo sapiens), sequence (P03372 whole entry, looked up): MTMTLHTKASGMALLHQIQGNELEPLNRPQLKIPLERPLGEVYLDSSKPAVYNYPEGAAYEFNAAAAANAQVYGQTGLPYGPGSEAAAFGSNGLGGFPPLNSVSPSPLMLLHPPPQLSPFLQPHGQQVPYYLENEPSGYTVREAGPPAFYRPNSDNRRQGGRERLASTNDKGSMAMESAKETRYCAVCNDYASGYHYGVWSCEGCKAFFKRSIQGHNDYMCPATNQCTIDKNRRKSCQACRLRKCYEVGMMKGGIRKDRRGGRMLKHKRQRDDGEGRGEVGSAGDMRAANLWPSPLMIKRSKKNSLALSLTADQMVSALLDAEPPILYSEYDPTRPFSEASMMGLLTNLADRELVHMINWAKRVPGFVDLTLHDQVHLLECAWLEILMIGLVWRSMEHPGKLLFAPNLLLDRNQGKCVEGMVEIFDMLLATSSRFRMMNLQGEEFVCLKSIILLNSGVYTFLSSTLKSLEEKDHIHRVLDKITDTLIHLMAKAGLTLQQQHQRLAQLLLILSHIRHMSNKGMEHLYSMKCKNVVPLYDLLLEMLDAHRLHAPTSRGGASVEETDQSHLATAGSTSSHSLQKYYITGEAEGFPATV
Method in brief: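 VM7Luc4E2, endog. ER-alpha + 4×ERE-luc; charcoal-stripped FBS, phenol red-free, 5 d; 24hr plating; +10.0nM ICI-182,780 (final); cpds 15 conc, 22hr, 37C/5% CO2; ONE-Glo luminescence.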

[8] = qHTS assay to identify small molecule agonists or antagonists of the thyroid stimulating hormone receptor (TSHR) signaling pathway - wild type cell line counter screen (AID 1259384)
Method in brief: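 Wild-type Hek293 cells, 800/well, 18 h at 37C, then compound with Ro20-1724 for 30 min RT. cAMP by HTRF (cAMP-d2/anti-cAMP cryptate), 1 h RT, fluorescence read. 15 concentrations, triplicates.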

[9] = target: Thyrotropin receptor (Homo sapiens) (UniProt P16473); assay: qHTS assay to identify small molecule antagonists of the thyroid stimulating hormone receptor (TSHR) signaling pathway (AID 1259385); note: nearly all actives have a fitted effect of over 20% in size
Thyrotropin receptor (Homo sapiens), sequence (P16473 whole entry, looked up): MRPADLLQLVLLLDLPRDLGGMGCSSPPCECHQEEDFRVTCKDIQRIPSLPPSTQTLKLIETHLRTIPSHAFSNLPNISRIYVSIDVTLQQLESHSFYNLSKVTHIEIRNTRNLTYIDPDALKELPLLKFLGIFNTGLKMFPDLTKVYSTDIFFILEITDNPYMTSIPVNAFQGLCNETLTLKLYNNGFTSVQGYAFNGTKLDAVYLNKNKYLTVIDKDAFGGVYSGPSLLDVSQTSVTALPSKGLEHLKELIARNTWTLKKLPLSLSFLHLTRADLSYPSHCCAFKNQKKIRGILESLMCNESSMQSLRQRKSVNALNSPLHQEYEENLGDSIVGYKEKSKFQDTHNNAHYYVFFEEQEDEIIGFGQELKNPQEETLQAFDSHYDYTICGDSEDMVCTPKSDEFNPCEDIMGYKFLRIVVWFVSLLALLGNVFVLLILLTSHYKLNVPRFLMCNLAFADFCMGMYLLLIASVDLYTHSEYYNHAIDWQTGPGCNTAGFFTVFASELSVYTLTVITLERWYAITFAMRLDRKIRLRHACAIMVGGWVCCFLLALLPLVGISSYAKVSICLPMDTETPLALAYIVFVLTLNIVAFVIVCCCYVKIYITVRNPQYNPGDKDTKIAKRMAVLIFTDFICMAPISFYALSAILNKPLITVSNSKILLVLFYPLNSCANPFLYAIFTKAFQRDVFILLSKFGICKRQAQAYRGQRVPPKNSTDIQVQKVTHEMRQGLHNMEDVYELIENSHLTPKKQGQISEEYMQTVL
Method in brief: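 TSHR-HEK293 cells (800/well) plated 18 h, then compounds with Ro20-1724 and TSH at 1.5 ng/mL final, 30 min at room temperature. cAMP quantified by HTRF (cAMP-d2/anti-cAMP-cryptate, 1 h); 15 concentrations in triplicate.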

[10] = qHTS assay to identify small molecule agonists of the estrogen receptor alpha (ER-alpha) signaling pathway in the presence of an antagonist - cell viability counter screen (AID 1259386; active = well fitted curve in the direction sought with a large enough effect in the repeat runs; an effect the other way counts as inactive or inconclusive;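 note: series mostly up to about 92 µM; cells exposed to compounds for 22 h at 37 °C before the viability read; nearly all actives have a fitted effect of over 30% in size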)
Method in brief: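 VM7Luc4E2, stripped-serum pre-culture 5 d; 24hr plating; +ICI-182,780 10.0nM final; cpds 15 conc, 22hr, 37C/5% CO2; CellTiter-Fluor added at 21hr, fluorescence 1hr later.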

[11] = target: Progesterone receptor (Homo sapiens) (UniProt P06401); assay: qHTS assay to identify small molecule antagonists of the progesterone receptor (PR) signaling pathway (AID 1346795; active = well fitted inhibition curve with a large enough effect in the signal ratio in the repeat runs, not every such curve was filed as active; the % refers to the signal ratio; note: potency is the fitted concentration of half-maximal effect)
Progesterone receptor (Homo sapiens), sequence (P06401 whole entry, looked up): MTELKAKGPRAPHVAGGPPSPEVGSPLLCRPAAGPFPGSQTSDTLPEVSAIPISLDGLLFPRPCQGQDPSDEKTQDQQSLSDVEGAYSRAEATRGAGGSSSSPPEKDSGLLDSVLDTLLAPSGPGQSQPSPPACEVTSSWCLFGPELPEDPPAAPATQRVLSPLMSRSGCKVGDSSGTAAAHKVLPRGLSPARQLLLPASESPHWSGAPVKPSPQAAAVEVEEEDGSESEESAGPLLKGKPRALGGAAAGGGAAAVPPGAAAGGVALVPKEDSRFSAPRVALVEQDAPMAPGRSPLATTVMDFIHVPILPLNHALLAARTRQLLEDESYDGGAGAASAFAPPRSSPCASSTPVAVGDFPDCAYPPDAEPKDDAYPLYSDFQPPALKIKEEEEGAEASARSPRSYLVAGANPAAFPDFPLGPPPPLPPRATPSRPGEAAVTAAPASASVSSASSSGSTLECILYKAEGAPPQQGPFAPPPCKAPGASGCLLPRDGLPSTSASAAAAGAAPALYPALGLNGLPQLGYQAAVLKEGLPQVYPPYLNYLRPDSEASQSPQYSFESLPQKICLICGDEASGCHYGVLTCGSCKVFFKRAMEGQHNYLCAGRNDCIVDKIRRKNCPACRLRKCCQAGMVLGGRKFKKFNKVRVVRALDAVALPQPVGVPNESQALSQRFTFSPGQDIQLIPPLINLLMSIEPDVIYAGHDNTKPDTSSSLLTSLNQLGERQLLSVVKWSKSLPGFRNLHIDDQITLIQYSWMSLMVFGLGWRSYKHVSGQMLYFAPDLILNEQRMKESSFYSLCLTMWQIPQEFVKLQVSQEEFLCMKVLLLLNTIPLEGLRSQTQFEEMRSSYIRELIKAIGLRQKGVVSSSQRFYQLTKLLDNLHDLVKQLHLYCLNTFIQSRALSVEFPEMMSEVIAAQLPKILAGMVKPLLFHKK
Method in brief: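 Inhibition of R5020-induced (1 nM final) beta-lactamase reporter signal in PR-UAS-bla HEK293T cells was scored by FRET fluorescence after overnight (16 hr) compound treatment.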

[12] = qHTS assay to identify small molecule antagonists of the progesterone receptor (PR) signaling pathway - cell viability counter screen (AID 1346798; active = well fitted curve in the direction sought with a large enough effect in the repeat runs; an effect the other way counts as inactive or inconclusive; note: series mostly up to about 92 µM; nearly all actives have a fitted effect of over 50% in size)
Method in brief: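 ATP content as viability readout: CellTiter-Glo luminescence, 30 min room temperature, in PR-UAS-bla HEK293T cells after 16 hr compound/R5020 treatment at 37C and 5% CO2.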

[13] = qHTS assay to identify small molecule agonists of the progesterone receptor (PR) signaling pathway - cell viability counter screen (AID 1346799); note: nearly all actives have a fitted effect of over 45% in size
Method in brief: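 Cytotoxicity in PR-bla HEK293T cells: 16 h compound, 37C; CellTiter-Glo added post-FRET read; luminescence after 30 min RT.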

[14] = qHTS assay to identify small molecule antagonists of the TGF-beta/Smad signaling pathway - cell viability counter screen (AID 1346824; active = well fitted curve in the direction sought with a large enough effect in the repeat runs; an effect the other way counts as inactive or inconclusive; note: nearly all actives have a fitted effect of over 50% in size)
Method in brief: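 SBE-bla HEK 293T cells, incubated overnight, then compound plus 0.25 ng/mL TGF-beta1 (stock added) for 5 hr at 37 C. Viability was read in the same wells by CellTiter-Glo luminescence after 30 min at room temperature.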

[15] = qHTS assay to identify small molecule agonists of the TGF-beta/Smad signaling pathway - cell viability counter screen (AID 1346829; active = well fitted curve in the direction sought with a large enough effect in the repeat runs; an effect the other way counts as inactive or inconclusive; note: top concentration of the series differs between compounds; nearly all actives have a fitted effect of over 45% in size)
Method in brief: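 In parallel with the Smad reporter read, viability of HEK 293T cells stably carrying SBE-bla is quantified by ATP luminescence following 5 hr compound treatment.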

[16] = target: Thyrotropin-releasing hormone receptor (Homo sapiens) (UniProt P34981); assay: qHTS assay to identify small molecule antagonists of the thyrotropin-releasing hormone receptor (TRHR) signaling pathway (AID 1346877; active = well fitted inhibition curve with a large enough effect in the repeat runs, not every such curve was filed as active; note: series mostly up to about 51 µM)
Thyrotropin-releasing hormone receptor (Homo sapiens), sequence (P34981 whole entry, looked up): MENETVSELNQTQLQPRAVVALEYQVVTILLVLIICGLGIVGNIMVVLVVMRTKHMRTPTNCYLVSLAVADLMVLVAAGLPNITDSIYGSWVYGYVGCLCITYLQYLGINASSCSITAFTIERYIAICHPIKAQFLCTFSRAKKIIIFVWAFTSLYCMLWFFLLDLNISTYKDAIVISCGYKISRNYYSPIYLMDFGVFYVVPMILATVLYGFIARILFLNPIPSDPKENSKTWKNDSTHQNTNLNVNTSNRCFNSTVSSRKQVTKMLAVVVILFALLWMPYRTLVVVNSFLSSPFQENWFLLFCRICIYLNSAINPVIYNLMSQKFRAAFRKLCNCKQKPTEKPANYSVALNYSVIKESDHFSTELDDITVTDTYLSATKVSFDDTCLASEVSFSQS
Method in brief: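 Intracellular calcium fluorescence, read kinetically every second over 3 min, reports TRH-evoked signalling in HEK293 cells carrying TRHR. Test compounds were added 5 min ahead of a 1 nM TRH challenge.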

[17] = target: Estrogen receptor beta (Homo sapiens) (UniProt Q92731); assay: qHTS assay to identify small molecule antagonists of the estrogen receptor beta (ER-beta) signaling pathway (AID 1259378; active = well fitted inhibition curve with a large enough effect in the signal ratio in the repeat runs, not every such curve was filed as active; the % refers to the signal ratio)
Method in brief: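 ER-beta-UAS-bla HEK293T cells in 2% charcoal-stripped FBS medium treated with compound plus 1nM final 17-beta-estradiol for 16 hr at 37C. Beta-lactamase reporter read by FRET substrate fluorescence after 2 hours at room temperature.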

[18] = qHTS assay to identify small molecule antagonists of the estrogen receptor beta (ER-beta) signaling pathway - cell viability counter screen (AID 1259382; active = well fitted curve in the direction sought with a large enough effect in the repeat runs; an effect the other way counts as inactive or inconclusive; note: series mostly up to about 92 µM; nearly all actives have a fitted effect of over 55% in size)
Method in brief: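 Cells: ER-beta-UAS-bla HEK293T, 2,000/well, 2% CS-FBS, 6 hr settle. Cpd + E2 (1nM final), 16 hr, 37C/5% CO2. Bla FRET substrate 2 hr RT, then CellTiter-Glo 30 min RT, luminescence.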

[19] = target: Progesterone receptor (Homo sapiens) (UniProt P06401); assay: qHTS assay to identify small molecule agonists of the progesterone receptor (PR) signaling pathway (AID 1346784); note: nearly all actives have a fitted effect of over 30% in size
Method in brief: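 Using charcoal-stripped serum (2%) to limit endogenous steroids, PR-UAS-bla HEK 293T cells received compounds for 16 hr at 37C after 6 hr plating; beta-lactamase FRET fluorescence was recorded following 2 hr substrate loading at room temperature.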

[20] = qHTS assay to identify small molecule agonists of the TGF-beta/Smad signaling pathway (AID 1346859; active = well fitted activation curve with a large enough effect in the signal ratio in the repeat runs, not every such curve was filed as active; the % refers to the signal ratio; note: series mostly up to about 77 µM)
Method in brief: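 Stable Smad binding element-beta-lactamase HEK 293T cells; 5 hr compound exposure at 37 C under 5% CO2; 2 hr room-temperature substrate step; fluorescence excited at 405 nm, collected at 460 nm and 530 nm.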

Measured: Potency

CCCCCOc1ccc(C2SC(=O)NC2=O)cc1OCC (centres undefined)
active: [5] 29.8 µM
not listed: [17] | [18] | [19] | [20]
inactive: all other assays above

O=C1CCC(C2CCCCC2)CC1
not listed: [4] | [6] | [7] | [13]
inactive: all other assays above

CC[C@H]1CC[C@H](NCc2cc3c(cc2OC)[C@H]2C[C@H]2C(=O)N3C)[C@H](c2ccccc2)N1
active: [2] 4.33 µM
not listed: [4] | [5] | [6] | [10] | [11] | [12] | [13] | [18]
inactive: all other assays above

Cc1c(C(=O)NCCO)[n+](=O)c2ccccc2n1[O-]
not listed: [4] | [7] | [16] | [18]
inactive: all other assays above

CCCCCCn1c(=O)c2c(ncn2C)n(C)c1=O
not listed: [4] | [15] | [16]
inactive: all other assays above

Cc1ccc([N+](=O)[O-])c(N)c1
active: [2] 18.9 µM | [11] 59.6 µM
not listed: [4] | [6] | [7] | [12] | [18]
inactive: all other assays above

COc1ccc(S(=O)(=O)Nc2nnc(CC(C)C)s2)cc1
not listed: [4] | [6] | [8] | [9] | [12] | [16]
inactive: all other assays above

O=c1[nH]c(=O)n([C@H]2C[C@H](O)[C@@H](CO)O2)cc1C(F)(F)F
not listed: [6] | [11] | [16] | [17]
inactive: all other assays above

Cc1cccc(C)c1NC(=O)CN1CCCCCC1
not listed: [4] | [6] | [11] | [16] | [19]
inactive: all other assays above

O=C1CCN(c2ccccc2)N1
active: [5] 21.8 µM | [6] 30.7 µM
not listed: [12] | [16] | [17] | [18] | [19]
inactive: all other assays above

CC1=C(O)C(=O)OC1C (centres undefined)
not listed: [4] | [6] | [7] | [11]
inactive: all other assays above

Oc1ccccc1C=NCc1ccccc1
not listed: [4] | [6] | [7] | [10] | [18]
inactive: all other assays above

CCCCC(CC)COC(=O)COc1cc(Cl)c(Cl)cc1Cl (centres undefined)
not listed: [4] | [6] | [9] | [18] | [19]
inactive: all other assays above

CN1CCN(c2c(F)cc3c(=O)c(C(=O)O)cn4c3c2SCC4)CC1
not listed: [4] | [6] | [16] | [19]
inactive: all other assays above
